High-throughput results: PubChem BioAssay, several laboratories
Mcl-1 Bim block – disrupts Bim peptide binding to human Mcl-1; Bead-based flow cytometry, Bim peptide-Mcl-1 binding; hit rate 0.1% among 190,000; inhibition, % at 10 µM; Q07820; in the data active = inhibition above about 40%;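 also: 0% = no compound tracer wells and 100% = peptide blocker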
Mcl1 Noxa PPI – Mcl-1/Noxa interaction inhibition; Q07820; TR-FRET Mcl-1/Noxa peptide binding, 2 h; inhibition, % at 21.7 µM; hit rate 1.5% among 220,000; AID 1022;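 active = compounds that cut the protein-peptide binding signal by more than 50% relative to plate controls in a single-dose test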;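 also: His-tagged Mcl-1 with rhodamine Noxa BH3 peptide and terbium anti-His antibody; 0% = Mcl-1 plus Noxa peptide wells and 100% = peptide-only wells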
TLR4-MyD88 BLA – blocks binding of human TLR4 to MyD88 | hit rate 0.18% among 200,000 | inhibition, % at 8.4 µM | HeLa CL3-4 TLR4/MyD88 BLA complementation, FRET ratio; in the data active = inhibition above about 25%;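 also: 0% = vehicle and 100% = reference inhibitor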
TLR9-MyD88 block – TLR9-MyD88 interaction inhibition. hit rate 0.21% among 340,000. AID 504734. Q9NR96+Q99836. CHO BLA complementation TLR9-MyD88, CCF4 FRET ratio. inhibition, % at 4.98 µM;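 active = inhibition above the mean over all tested compounds plus 3 SD, cut at about 21% in these data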;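 also: 0% = DMSO only wells and 100% = clavulanate BLA inhibitor control wells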
Target sequence (Q99836 whole entry, looked up): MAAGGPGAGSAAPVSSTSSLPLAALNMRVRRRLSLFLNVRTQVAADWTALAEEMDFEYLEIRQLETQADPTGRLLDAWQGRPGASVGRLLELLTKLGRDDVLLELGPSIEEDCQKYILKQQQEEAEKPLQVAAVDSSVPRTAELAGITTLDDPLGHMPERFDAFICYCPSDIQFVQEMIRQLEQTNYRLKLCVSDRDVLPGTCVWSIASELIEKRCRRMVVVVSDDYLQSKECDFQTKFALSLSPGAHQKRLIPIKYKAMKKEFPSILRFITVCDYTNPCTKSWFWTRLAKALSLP
Target sequence (Q9NR96 whole entry, looked up): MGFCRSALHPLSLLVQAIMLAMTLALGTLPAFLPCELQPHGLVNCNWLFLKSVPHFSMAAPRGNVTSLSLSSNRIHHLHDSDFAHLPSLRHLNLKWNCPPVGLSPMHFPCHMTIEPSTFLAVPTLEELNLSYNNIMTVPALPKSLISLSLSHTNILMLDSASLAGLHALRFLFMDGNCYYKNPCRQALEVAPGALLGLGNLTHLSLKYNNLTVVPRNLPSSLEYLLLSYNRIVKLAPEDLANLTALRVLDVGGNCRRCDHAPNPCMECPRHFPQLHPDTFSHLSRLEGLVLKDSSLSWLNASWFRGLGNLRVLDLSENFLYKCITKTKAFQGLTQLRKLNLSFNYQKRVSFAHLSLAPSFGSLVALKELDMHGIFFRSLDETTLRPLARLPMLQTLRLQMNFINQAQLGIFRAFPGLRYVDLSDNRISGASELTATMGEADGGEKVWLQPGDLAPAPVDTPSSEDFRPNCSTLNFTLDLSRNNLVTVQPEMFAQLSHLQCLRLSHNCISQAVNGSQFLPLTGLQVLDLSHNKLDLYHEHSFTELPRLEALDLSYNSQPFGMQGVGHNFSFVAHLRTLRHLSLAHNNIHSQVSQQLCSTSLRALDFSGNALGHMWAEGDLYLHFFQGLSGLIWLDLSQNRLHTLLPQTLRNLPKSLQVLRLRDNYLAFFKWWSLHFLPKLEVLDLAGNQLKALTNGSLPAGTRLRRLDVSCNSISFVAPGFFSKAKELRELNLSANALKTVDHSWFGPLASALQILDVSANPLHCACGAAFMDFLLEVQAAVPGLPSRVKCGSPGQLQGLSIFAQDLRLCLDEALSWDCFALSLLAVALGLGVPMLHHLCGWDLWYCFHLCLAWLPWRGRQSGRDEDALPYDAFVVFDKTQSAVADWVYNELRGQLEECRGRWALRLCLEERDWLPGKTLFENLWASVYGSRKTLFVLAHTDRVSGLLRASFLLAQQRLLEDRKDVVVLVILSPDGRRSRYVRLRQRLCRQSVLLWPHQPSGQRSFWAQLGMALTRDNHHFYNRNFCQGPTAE
Mcl1-Bid inh – Mcl-1/Bid interaction inhibition. hit rate 0.97% among 220,000. inhibition, % at 21.7 µM. Q07820. TR-FRET Mcl-1/Bid-Dy647 peptide binding, 1536-well;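 active = compounds that cut the binding signal by more than half at the single screening dose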;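 also: His-tagged Mcl-1 with europium anti-His antibody binding Bid BH3 peptide; 0% = Mcl-1 plus peptide wells and 100% = peptide-only wells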
NOD2 RIPK2 PPI – inhibitors of human NOD2-RIPK2 interaction. inhibition, % at 4.98 µM. AID 624267. CHO BLA complementation NOD2-RIPK2, CCF4 ratio. hit rate 0.38% among 360,000; in the data active = inhibition above about 21%;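 also: 0% = vehicle only and 100% = reference blocker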
An asterisk follows results filed as active; . = no result shown. An excerpt weighted towards active compounds, which were near 1.8% of everything screened.

SMILES	Mcl-1 Bim block	Mcl1 Noxa PPI	TLR4-MyD88 BLA	TLR9-MyD88 block	Mcl1-Bid inh	NOD2 RIPK2 PPI
CC(C)[n+]1ccn(C2=C([O-])c3ccccc3C(=O)/C2=N\S(=O)(=O)c2ccccc2)c1	.	-1	.	-10	84*	-13
COCCN(C(=O)C1CCCO1)c1c(N)n(CC(C)C)c(=O)[nH]c1=O (stereo not drawn)	.	.	.	0	.	-6
N#Cc1ccc(OCCN2CCc3ccccc3C2)cc1	.	.	.	5	.	0
Cc1[nH]c(-c2ccc(F)cc2)cc1C(=O)N1CCN(c2ccccc2F)CC1	.	.	.	3	.	-4
CC1CN(C(=O)N2c3ccccc3Sc3ccccc32)CC(C)O1 (stereo not drawn)	-5	22	8	2	-3	-13
O=C(COC(=O)COc1ccc(Br)cc1)NC1CCS(=O)(=O)C1 (stereo not drawn)	.	.	.	-1	.	-9
CCOC(=O)C1=C(C)NC2=C(C(=O)CC(C)(C)C2)C1c1ccc2c(c1)CCCN2C (stereo not drawn)	-6	94*	-24	-10	-2	-17
N#Cc1c(-c2ccncc2)c2c([nH]c1=S)CCCC2	-6	39	-6	18	-77	4
O=c1cc(-c2ccccc2)oc2cc(O)c(O)c(O)c12	.	.	.	0	.	-12
O=C(Nc1ccccc1)Nc1ccc2ncoc2c1	91*	15	-1	-2	-27	4
O=C(c1nnsc1S(=O)(=O)c1ccc(Cl)cc1)N1CCOCC1	-1	14	20	6	-18	21
CC1=CC(=C2C(=O)c3ccccc3C2=O)C=C(C)N1Cc1ccco1	4	64*	-9	-7	-18	-3
CCc1nc(C)ccc1OCC(=O)O	-1	20	-2	-5	22	-2
CCc1ccc(-c2cn3nc(C)c(C)nc3n2)cc1	-3	35	27*	-1	-55	8
COc1ccc(CNS(=O)(=O)c2cc3c4c(c2)C(C)C(=O)N4CCC3)cc1 (stereo not drawn)	.	.	.	5	.	1
Cc1cc(C(=O)N2CCOCC2)n(-c2ccccc2)n1	0	20	1	-1	51*	5
Cc1ccc(-n2c(SCC(=O)N/N=C/c3c(C)nn(-c4ccccc4)c3C)nc3ccccc3c2=O)cc1	-3	-27	-4	-5	53*	-1
Cc1ccc(C(=O)Nc2c(-c3cccs3)c(=O)c3ccccc3n2C)cc1	1	0	9	3	66*	3
COc1ccccc1NC(=O)CSc1nc2ccccc2cc1Cc1ccccc1	-4	-22	-19	9	73*	-2
COc1ccc(/C=N/Nc2nc(-c3cccnc3)nc3ccccc23)c(OC)c1	.	35	.	-5	54*	7
CCOc1ccccc1N(CC(=O)NCCSc1ccccc1)S(C)(=O)=O	1	7	-6	-11	-9	7
